Measured values as given in PubChem BioAssay (EPA / NIEHS).
“And” between values parts separate entries of the source, which are not always exact repeats. Equal entries are not always repeated. Results filed as inconclusive are left out. A structure can be active in one record and inactive in another. The source made the active and inactive calls. Rule for the calls, unless noted: active = hit-call score of the fitted dose curve at least 0.9, where 1 is the maximum; inactive = score below 0.9.

Legend:
[1] = BSK_BT_Bcell_Proliferation: Viability Assessment in the BioMAP Diversity Plus: BT Assay for B cell Proliferation (AID 2284227); settings: primary human B cells with PBMC
Outline: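 Using a human primary B cell–PBMC co-culture, the assay measures total protein by sulforhodamine B absorbance as a gauge of proliferation after 72 h. Analysis followed the positive fitting direction with DMSO as baseline.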

[2] = read-out: Interleukin 6 (IL6), IL6 (gene 3569); experiment: BSK_BT_xIL6: BioMAP Diversity Plus: BT Assay for Interleukin 6 (IL6) Biomarker Activity (AID 2284228); settings: primary human B cells with PBMC
Outline: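 Human B cell/PBMC co-culture; secreted IL-6 quantified by Luminex xMAP 24 h after chemical dosing, fitted relative to DMSO. Parallel PBMC viability by Alamar Blue after 1 h pretreatment, 20 ng/mL SEB and TSST-1, 90 h incubation.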

[3] = read-out: Tumor necrosis factor (Homo sapiens) (UniProt P01375); experiment: BSK_BT_xTNFa: BioMAP Diversity Plus: BT Assay for Tumor necrosis factor alpha (TNF-alpha) Biomarker Activity (AID 2284230); settings: primary human B cells with PBMC
Outline: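 Endpoint derived in the positive direction versus DMSO vehicle. Cells: B cells together with PBMC, exposed 24 h before TNF-alpha in the medium was read on the Luminex xMAP platform.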

[4] = read-out: Vascular cell adhesion molecule 1 (VCAM1), VCAM1 (gene 7412); experiment: BSK_MyoF_VCAM1: BioMAP Diversity Plus: MyoF Assay for Vascular cell adhesion molecule 1 (VCAM1) Biomarker Activity (AID 2284231); settings: primary human lung fibroblasts
Outline: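 Primary human lung fibroblasts (BioMAP MyoF system) dosed with chemical, VCAM-1 measured by ELISA 24 hours later. Fitted in the positive direction against DMSO; parallel SRB staining assessed cytotoxicity.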

[5] = read-out: Collagen I, COL1A1 (gene 1277); experiment: BSK_MyoF_CollagenI: BioMAP Diversity Plus: MyoF Assay for Collagen I Biomarker Activity (AID 2284238); settings: primary human lung fibroblasts
Outline: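 Primary human lung fibroblasts (MyoF system) treated 24 h; Collagen I quantified by ELISA and fitted in positive direction against DMSO. Parallel SRB total-protein staining assessed overt cytotoxicity.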

[6] = read-out: Collagen III, COL3A1 (gene 1281); experiment: BSK_MyoF_CollagenIII: BioMAP Diversity Plus: MyoF Assay for Collagen III Biomarker Activity (AID 2284239); settings: primary human lung fibroblasts
Outline: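 Primary human lung fibroblasts (BioMAP MyoF system) exposed 24 h. Collagen III measured by ELISA; positive-direction fit relative to DMSO.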

[7] = read-out: Interleukin 17F (IL17F), IL17F (gene 112744); experiment: BSK_BT_xIL17F: BioMAP Diversity Plus: BT Assay for Interleukin 17F (IL17F) Biomarker Activity (AID 2284243); settings: primary human B cells with PBMC
Outline: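 Human PBMC co-cultured with B cells, compound exposure 24 h; secreted IL-17F quantified by Luminex xMAP, referenced to DMSO control. PBMC viability measured in parallel by Alamar Blue reduction.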

[8] = read-out: Actin alpha 1 (ACTA1), ACTA1 (gene 58); experiment: BSK_MyoF_ACTA1: BioMAP Diversity Plus: MyoF Assay for Actin alpha 1 (ACTA1) Biomarker Activity (AID 2284244); settings: primary human lung fibroblasts
Outline: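 MyoF fibroblast system (human lung); a-SMA quantified via ELISA at 24 h; DMSO-normalised, gain-of-signal endpoint.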

[9] = read-out: Interleukin 2 (IL2), IL2 (gene 3558); experiment: BSK_BT_xIL2: BioMAP Diversity Plus: BT Assay for Interleukin 2 (IL2) Biomarker Activity (AID 2284245); settings: primary human B cells with PBMC
Outline: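 Co-cultures of primary human B cells and PBMC are treated with chemical and sampled at 24 h. IL-2 secretion is quantified by Luminex xMAP, with DMSO-treated wells as baseline.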

[10] = read-out: Basic fibroblast growth factor (bFGF), FGF2 (gene 2247); experiment: BSK_MyoF_bFGF: BioMAP Diversity Plus: MyoF Assay for Basic fibroblast growth factor (bFGF) Biomarker Activity (AID 2284246); settings: primary human lung fibroblasts
Outline: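 Fibroblasts from human lung, 24 h dosing. bFGF by ELISA; gain of signal over DMSO.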

[11] = read-out: Collagen IV, COL4A1 (gene 1282); experiment: BSK_MyoF_CollagenIV: BioMAP Diversity Plus: MyoF Assay for Collagen IV Biomarker Activity (AID 2284247); settings: primary human lung fibroblasts
Outline: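 Lung fibroblasts (human primary) treated with chemicals were assayed after 24 h for Collagen IV using an ELISA, with DMSO serving as negative control and baseline for a positive-direction fit.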

[12] = read-out: Monokine induced gamma interferon (MIG), CXCL9 (gene 4283); experiment: BSK_KF3CT_MIG: BioMAP Diversity Plus: KF3CT Assay for Monokine induced gamma interferon (MIG) Biomarker Activity (AID 2284248); settings: primary human keratinocytes with fibroblasts
Outline: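 Human keratinocyte–foreskin fibroblast co-culture; MIG measured by ELISA 24 h after chemical dosing, fitted upward versus DMSO. Cytotoxicity was assessed in parallel cultures by SRB total-protein staining read at 560 nm.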

[13] = read-out: Vascular cell adhesion molecule 1 (VCAM1), VCAM1 (gene 7412); experiment: BSK_BF4T_VCAM1: BioMAP Diversity Plus: BF4T Assay for Vascular cell adhesion molecule 1 (VCAM1) Biomarker Activity (AID 2284249); settings: primary human bronchial epithelial cells with fibroblasts
Outline: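 Cell-surface VCAM-1 quantified by ELISA after 24 h chemical exposure of human bronchial epithelial/dermal fibroblast co-cultures, with SRB staining in parallel wells for cytotoxicity; DMSO baseline, positive-direction fitting.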

[14] = read-out: Collagen I, COL1A1 (gene 1277); experiment: BSK_hDFCGF_CollagenI: BioMAP Diversity Plus: hDFCGF Assay for Collagen I Biomarker Activity (AID 2284250); settings: primary human foreskin fibroblasts
Outline: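 Readout: Collagen I by ELISA after 24 h compound treatment of primary human foreskin fibroblasts. Endpoint analysed for increases relative to DMSO; total protein by SRB in parallel wells flagged cytotoxicity.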

[15] = read-out: Plasminogen activator inhibitor-1 (PAI1), SERPINE1 (gene 5054); experiment: BSK_KF3CT_PAI1: BioMAP Diversity Plus: KF3CT Assay for Plasminogen activator inhibitor-1 (PAI1) Biomarker Activity (AID 2284252); settings: primary human keratinocytes with fibroblasts
Outline: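 In this co-culture of primary human keratinocytes and foreskin fibroblasts, PAI-1 was measured by ELISA at 24 h and fitted upward from DMSO.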

[16] = read-out: Monocyte Chemoattractant Protein-1 (MCP1), CCL2 (gene 6347); experiment: BSK_IMphg_MCP1: BioMAP Diversity Plus: IMphg Assay for Monocyte Chemoattractant Protein-1 (MCP1) Biomarker Activity (AID 2284253); settings: primary human endothelial cells with macrophages
Outline: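 ELISA readout of MCP-1 at 24 hours in IMphg co-cultures of venular endothelial cells and macrophages, normalised to DMSO; parallel cultures stained with sulforhodamine B for overt cytotoxicity.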

[17] = read-out: Interferon-inducible T-cell alpha chemoattractant (ITAC), CXCL11 (gene 6373); experiment: BSK_hDFCGF_ITAC: BioMAP Diversity Plus: hDFCGF Assay for Interferon-inducible T-cell alpha chemoattractant (ITAC) Biomarker Activity (AID 2284251); settings: primary human foreskin fibroblasts
Outline: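 Measured by ELISA, the chemokine level serves as the endpoint in human skin fibroblast primary cultures 24 h after compound addition. Increases relative to DMSO-treated wells define activity.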

[18] = CCTE_Mundy_HCI_hNP1_Casp3_7: CCTE's Caspase-Glo 3/7 Assay in human neuroprogenitor cells for Apoptosis, Mundy Lab (AID 2284240)
Outline: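 Luminescent caspase-3/7 readout, 26.5 h post-dose, in human neural progenitor cells from WA09 embryonic stem cells. Cells grew 40–44 h at 37 °C, 5% CO2 before chemical addition. Activity analysed as signal increase over DMSO baseline.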

[19] = CCTE_Mundy_HCI_hNP1_CellTiter: CCTE's Cell Titer-Glo 2 Assay in human neuroprogenitor cells for Viability, Mundy Lab (AID 2284241; active = hit-call score of the fitted dose curve at least 0.9, where 1 is the maximum)
Outline: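 Viability read as luminescent ATP content (CellTiter-Glo, 30 min room temperature) twenty-four hours after dosing, relative to DMSO. Cells: WA09-derived hNP1 neuroprogenitors on poly-L-ornithine/laminin, plated 40 to 44 hours before chemical.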

Measured: AC50

Chain of Tumor necrosis factor (Homo sapiens) (P01375 whole entry, looked up): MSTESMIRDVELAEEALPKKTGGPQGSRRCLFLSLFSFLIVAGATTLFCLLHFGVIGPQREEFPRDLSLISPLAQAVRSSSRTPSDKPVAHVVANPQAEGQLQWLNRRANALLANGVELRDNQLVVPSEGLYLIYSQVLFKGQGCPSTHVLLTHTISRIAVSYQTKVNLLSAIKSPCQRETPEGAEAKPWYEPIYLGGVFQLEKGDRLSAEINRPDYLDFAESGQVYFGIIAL

OCC(F)(F)C(F)(F)C(F)(F)CO
not listed: [17] | [18] | [19]
inactive: all other assays above

NS(=O)(=O)C(F)(F)C(F)(F)C(F)(F)C(F)(F)C(F)(F)C(F)(F)F
inactive: [1] | [2] | [3] | [4] | [5] | [6] | [7] | [8] | [9] | [10] | [12] | [14] | [15] | [16]
active: [11] 25.5 µM and 20.4 µM | [13] 19.8 µM and 21.1 µM | [17] 43.1 µM and 39.1 µM | [16] 22.3 µM

CCN=C1C=CC(=C(c2ccc(N(CC)CC)cc2)c2ccc(N(CC)CC)cc2)c2ccccc21
active: [12] 2.63 µM and 2.31 µM | [15] 1.64 µM and 1.56 µM
inactive: [14]

CCOC(=O)CC(=O)C(F)(F)C(F)(F)F
not listed: [6] | [17] | [18] | [19]
inactive: all other assays above

NC(=O)C(F)(F)C(F)(F)C(F)(F)C(F)F
not listed: [6] | [17] | [18] | [19]
inactive: all other assays above

OCC(F)(F)C(F)(F)C(F)(F)C(F)(F)C(F)(F)C(F)(F)CO
not listed: [6] | [18] | [19]
inactive: all other assays above

OCC(O)CC(F)(F)C(F)(F)C(F)(F)C(F)(F)C(F)(F)C(F)(F)C(F)(F)C(F)(F)F (configuration not stated)
not listed: [18] | [19]
inactive: all other assays above

Cc1ccc(O)c(-n2nc3ccccc3n2)c1
inactive: [1] | [2] | [3] | [4] | [5] | [7] | [8] | [9] | [10] | [11]

CC1=CC2C3C=CC(C3)C2C1C (configuration not stated)
inactive: [1] | [3] | [4] | [5] | [7] | [8] | [9] | [10] | [11]
active: [2] 16.7 µM

OC(O)C(F)(F)C(F)(F)F
not listed: [17] | [18] | [19]
inactive: all other assays above

O=C(O)C(F)(F)C(F)(F)C(F)(F)OC(F)(C(F)(F)F)C(F)(F)F
not listed: [6]
inactive: all other assays above

O=S(=O)(O)CCC(F)(F)C(F)(F)C(F)(F)C(F)(F)C(F)(F)C(F)(F)C(F)(F)C(F)(F)F
not listed: [6] | [17] | [19]
inactive: all other assays above

NC(=O)C(F)(F)C(F)(F)C(F)(F)F
not listed: [6] | [17] | [18] | [19]
inactive: all other assays above

C=CC(=O)OCC(F)(F)C(F)(F)C(F)(F)C(F)(F)C(F)(F)C(F)(F)C(F)(F)C(F)F
inactive: [5] | [9] | [10] | [11] | [12] | [13] | [14] | [15] | [16]
active: [1] 44.8 µM and 30 µM | [2] 33.7 µM and 14.4 µM | [3] 35.1 µM and 6.23 µM | [4] 27.2 µM and 37.2 µM | [7] 18.8 µM | [8] 30 µM and 19.5 µM | [9] 44.5 µM | [17] 30 µM
